Assay [1] addresses Albumin (Bos taurus) (UniProt P02769). Kind of assay: bovine serum albumin binders on microarray, profiling panel, artefact control for SMM control protein annotation, biochemical, small-molecule microarray, Alexa647 label, 635/667 nm fluorescence (AID 1118).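 Further: score merges 667 nm emission intensity and signal-to-noise per printed compound spot.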 Particulars: BSA-A647 binding, fluorescence 635 nm, higher = more signal.
Assay [2] can be described thus: small-molecule microarray binders of probe aXIP, primary screen, biochemical, NeuroSMM set, 635/667 nm fluorescence (AID 1119).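 Further: probe is the protein aXip251-270 applied at 1 µg/mL to compound-printed slides; binding of probe to printed compounds measured as 667 nm fluorescence plus signal to noise.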 Particulars: higher = more signal, called active from +8 up or from −8 down.
Assay [3] in a line: small-molecule binders of probe aNOTCH3, primary screen, biochemical, small-molecule microarray, 635/667 nm fluorescence (AID 1120).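 Further: probe is a biotin-tagged antibody raised against NOTCH3 rather than NOTCH3 protein; score merges spot fluorescence near 667 nm with spot signal to noise.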 Particulars: higher = more signal.
Assay [4] can be described thus: small-molecule binders of probe aNOTCH2, primary screen, biochemical, small-molecule microarray, 635/667 nm fluorescence (AID 1121).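 Further: score merges feature fluorescence read at 667 nm with its signal to noise.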 The settings on record: higher = more signal.
Assay [5] concerns the target Carbonic anhydrase 2 (Homo sapiens) (UniProt P00918). Kind of assay: CAII small-molecule binders, profiling panel, biochemical, small-molecule microarray, Alexa647-labelled CAII (AID 1122). The settings on record: CAII-A647 binding fluorescence, higher = more signal.
A short description of assay [6]: COS7 lysate on small-molecule microarray, probe aHis, 635 nm (AID 1123).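 Further: z-score combines 667nm fluorescence intensity with signal-to-noise per printed compound spot.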 Particulars: COS7 cell lysate, fluorescence, higher = more signal.
Assay [7] can be described thus: compound binding in COS7 lysate, probe aLAP1, primary screen, cell lysate, small-molecule microarray (AID 1124).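 Further: lysate comes from COS7 cells expressing LAP1 and is applied at 0.3 µg/mL; score merges spot fluorescence near 667 nm with signal-to-noise over triplicate slides.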 Particulars: probe aLAP1, fluorescence, higher = more signal.
Assay [8] concerns Sam68 (KHDRBS1). The assay is described as follows: Sam68 small-molecule binders, primary screen, biochemical, small-molecule microarray, 635 nm fluorescence (AID 1125).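 Further: score merges 667 nm channel intensity with signal to noise over triplicate slides.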 Particulars: small-molecule microarray binding, higher = more signal.
Assay [9] relates to Chordin-like protein 2 (CHRDL2). Kind of assay: CHRDL2 small-molecule binders, primary screen, biochemical, small-molecule microarray, 635 nm fluorescence (AID 1126).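 Further: printed compound slides probed with Chrdl2 protein at 4 µg/mL for 1 h at 4 C; score merges 667 nm emission intensity with signal to noise over three replicate slides.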 Particulars: small-molecule microarray binding, fluorescence 635 nm; higher = more signal.
Assay [10] deals with Concanavalin-A (Canavalia ensiformis) (UniProt P02866). Kind of assay: ConA small-molecule binders, primary screen, artefact control for SMM control protein annotation, biochemical, small-molecule microarray, Alexa647 label, 635 nm (AID 1127).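 Further: z combines 667 nm emission intensity with signal-to-noise across three replicate slides.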 Particulars: ConA-A647 binding fluorescence, higher = more signal.
The nature of assay [11]: anti-His antibody binders, primary screen, artefact control for SMM control protein annotation, biochemical, small-molecule microarray, 635 nm fluorescence (AID 1128).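 Further: score merges feature fluorescence with signal-to-noise for each printed compound spot.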 Particulars: anti-His Alexa647 antibody binding, higher = more signal.
Assay [12] relates to Human papillomavirus type 1a E7 protein (residues 1-88). The assay is described as follows: HPV1a E7 small-molecule binders, primary screen, biochemical, small-molecule microarray, residues 1-88, 635 nm (AID 1129). The settings on record: small-molecule microarray binding, fluorescence 635 nm; higher = more signal.
Assay [13] concerns the target Focal adhesion kinase 1 (Homo sapiens) (UniProt Q05397). Kind of assay: small-molecule microarray binders of FAK, primary screen, biochemical, 635/667 nm fluorescence, BSA, DTT (AID 1130).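 Further: composite of spot emission at 667 nm and signal to noise over triplicate slides.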 The settings on record: PTK2 binding, 635 nm fluorescence, higher = more signal.
The subject of assay [14] is Fibrinogen (Alexa647-labelled). The assay is described as follows: fibrinogen binders on compound microarrays, profiling panel, artefact control for SMM control-protein annotation, biochemical, small-molecule microarray, 635/667 nm fluorescence (AID 1131).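 Further: z-score merges 667 nm fluorescence with per-spot signal-to-noise over triplicate slides.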 Particulars: fibrinogen-A647 binding fluorescence, higher = more signal.
Assay [15] has as its target Follistatin (Homo sapiens) (UniProt P19883). Kind of assay: follistatin binders on small-molecule microarrays, primary screen, biochemical, small-molecule microarray, 635/667 nm fluorescence (AID 1132). Particulars: FST binding, 635 nm fluorescence, higher = more signal.
Assay [16] addresses Fibroblast growth factor 2 (Homo sapiens) (UniProt P09038). Kind of assay: FGF2 binders on small-molecule microarrays, primary screen, biochemical, small-molecule microarray, 635/667 nm fluorescence (AID 1133). The settings on record: small-molecule microarray binding, FGF2, fluorescence 635/667; higher = more signal.
A short description of assay [17]: mitochondrial membrane potential change in A549 cells, profiling panel, cell-based, JC-1 fluorescence, basal, 24 h, 100 nL (AID 1138).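 Further: A549 lung adenocarcinoma cells under basal conditions with no added stimulus; test concentration not given here.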 Particulars: higher = more signal.
Assay [18] relates to Lefty1. The assay is described as follows: Lefty1 binders on small-molecule microarrays, primary screen, biochemical, small-molecule microarray, 635/667 nm fluorescence (AID 1139). The settings on record: small-molecule microarray binding, fluorescence 635/667; higher = more signal.
For assay [19], the system named is wheat germ agglutinin (Triticum aestivum), Alexa647-labelled. Kind of assay: wheat germ agglutinin binders on compound microarrays, profiling panel, artefact control for SMM control-protein annotation, biochemical, small-molecule microarray, 635/667 nm fluorescence (AID 1140).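 Further: score merges 667 nm feature emission with signal to noise over triplicate slides.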 The settings on record: WGA-A647 binding, 635 nm fluorescence, higher = more signal.
Assay [20] concerns the target Luciferin 4-monooxygenase (Photinus pyralis) (UniProt P08659). Kind of assay: firefly luciferase enzyme inhibitors, primary screen, biochemical, luminescence, purified enzyme, 2006 set (AID 1141).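 Further: cell-free assay with purified firefly luciferase at 100 ng per well in PBS; test concentration not given here.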 Particulars: SteadyGlo luminescence, 30 min, higher = more signal, called active from +8 up or from −8 down.

Here are results for 5 compounds from PubChem BioAssay.

Calls of active or inactive are those of the source.

Sequence of Albumin (Bos taurus) (P02769 whole entry, looked up): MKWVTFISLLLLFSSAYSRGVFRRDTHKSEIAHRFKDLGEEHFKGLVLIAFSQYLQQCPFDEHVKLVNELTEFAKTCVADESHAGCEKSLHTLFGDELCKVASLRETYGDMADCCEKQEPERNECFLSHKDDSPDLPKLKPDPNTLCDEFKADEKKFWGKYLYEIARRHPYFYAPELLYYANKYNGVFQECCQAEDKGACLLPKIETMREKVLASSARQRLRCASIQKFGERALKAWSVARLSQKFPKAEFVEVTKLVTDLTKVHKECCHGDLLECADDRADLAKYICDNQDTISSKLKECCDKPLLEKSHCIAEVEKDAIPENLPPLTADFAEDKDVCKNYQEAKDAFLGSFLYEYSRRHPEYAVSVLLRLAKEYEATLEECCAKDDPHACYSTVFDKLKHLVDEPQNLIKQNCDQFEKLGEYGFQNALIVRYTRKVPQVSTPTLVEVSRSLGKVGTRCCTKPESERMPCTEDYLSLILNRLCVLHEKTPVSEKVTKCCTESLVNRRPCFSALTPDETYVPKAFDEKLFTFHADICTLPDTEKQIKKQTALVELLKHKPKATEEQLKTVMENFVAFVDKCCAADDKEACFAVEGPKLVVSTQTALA
Sequence of Fibroblast growth factor 2 (Homo sapiens) (P09038 whole entry, looked up): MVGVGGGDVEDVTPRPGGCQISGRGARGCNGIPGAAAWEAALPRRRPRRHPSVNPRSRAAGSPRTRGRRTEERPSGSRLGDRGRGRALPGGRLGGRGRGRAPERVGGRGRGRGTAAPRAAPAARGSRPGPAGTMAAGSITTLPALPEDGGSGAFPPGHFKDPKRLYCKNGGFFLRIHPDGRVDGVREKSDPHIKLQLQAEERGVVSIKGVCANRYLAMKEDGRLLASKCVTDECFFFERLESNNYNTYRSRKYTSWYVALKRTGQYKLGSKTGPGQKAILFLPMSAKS
Sequence of Focal adhesion kinase 1 (Homo sapiens) (Q05397 whole entry, looked up): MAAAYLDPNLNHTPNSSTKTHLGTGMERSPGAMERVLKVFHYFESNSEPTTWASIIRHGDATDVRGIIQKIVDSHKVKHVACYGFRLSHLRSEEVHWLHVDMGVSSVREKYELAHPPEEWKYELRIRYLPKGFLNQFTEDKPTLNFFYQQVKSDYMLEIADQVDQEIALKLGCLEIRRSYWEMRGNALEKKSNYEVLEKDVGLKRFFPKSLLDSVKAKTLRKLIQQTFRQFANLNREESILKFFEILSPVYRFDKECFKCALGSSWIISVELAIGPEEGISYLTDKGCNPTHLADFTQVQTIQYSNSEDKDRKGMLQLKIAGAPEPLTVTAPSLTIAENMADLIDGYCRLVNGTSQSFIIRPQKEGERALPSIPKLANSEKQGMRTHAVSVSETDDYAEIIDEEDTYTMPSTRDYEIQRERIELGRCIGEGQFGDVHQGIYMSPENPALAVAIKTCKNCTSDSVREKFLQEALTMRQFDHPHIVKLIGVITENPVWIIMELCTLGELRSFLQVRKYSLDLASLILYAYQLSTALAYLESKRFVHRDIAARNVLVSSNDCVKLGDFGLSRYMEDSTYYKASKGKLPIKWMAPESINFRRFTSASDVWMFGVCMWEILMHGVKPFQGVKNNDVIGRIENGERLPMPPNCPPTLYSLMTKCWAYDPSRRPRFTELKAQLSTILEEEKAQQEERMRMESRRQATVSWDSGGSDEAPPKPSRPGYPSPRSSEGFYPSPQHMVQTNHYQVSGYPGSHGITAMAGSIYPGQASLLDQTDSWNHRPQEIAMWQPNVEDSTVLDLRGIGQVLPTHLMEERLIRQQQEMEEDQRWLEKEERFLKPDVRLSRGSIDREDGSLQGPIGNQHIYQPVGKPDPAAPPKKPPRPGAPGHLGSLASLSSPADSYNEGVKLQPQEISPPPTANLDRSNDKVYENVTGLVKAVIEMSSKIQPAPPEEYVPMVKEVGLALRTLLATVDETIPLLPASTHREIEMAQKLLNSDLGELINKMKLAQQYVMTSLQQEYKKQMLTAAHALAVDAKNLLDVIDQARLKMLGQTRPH
Sequence of Follistatin (Homo sapiens) (P19883 whole entry, looked up): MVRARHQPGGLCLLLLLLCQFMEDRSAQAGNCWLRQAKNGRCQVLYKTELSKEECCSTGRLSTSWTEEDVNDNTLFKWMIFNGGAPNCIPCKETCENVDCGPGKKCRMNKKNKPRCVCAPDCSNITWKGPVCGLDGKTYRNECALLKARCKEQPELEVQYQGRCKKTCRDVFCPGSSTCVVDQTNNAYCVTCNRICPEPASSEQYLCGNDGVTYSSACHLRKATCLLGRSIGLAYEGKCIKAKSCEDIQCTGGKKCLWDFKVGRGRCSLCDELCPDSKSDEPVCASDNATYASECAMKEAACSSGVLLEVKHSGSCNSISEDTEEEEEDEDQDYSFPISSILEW
Sequence of Concanavalin-A (Canavalia ensiformis) (P02866 whole entry, looked up): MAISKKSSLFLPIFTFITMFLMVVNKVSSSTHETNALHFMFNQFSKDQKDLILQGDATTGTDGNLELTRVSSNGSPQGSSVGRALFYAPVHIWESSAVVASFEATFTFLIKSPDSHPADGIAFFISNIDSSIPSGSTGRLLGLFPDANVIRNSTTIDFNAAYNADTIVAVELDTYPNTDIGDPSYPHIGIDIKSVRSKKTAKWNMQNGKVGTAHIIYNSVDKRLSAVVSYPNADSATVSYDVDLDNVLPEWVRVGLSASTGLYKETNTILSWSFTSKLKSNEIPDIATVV
Sequence of Luciferin 4-monooxygenase (Photinus pyralis) (P08659 whole entry, looked up): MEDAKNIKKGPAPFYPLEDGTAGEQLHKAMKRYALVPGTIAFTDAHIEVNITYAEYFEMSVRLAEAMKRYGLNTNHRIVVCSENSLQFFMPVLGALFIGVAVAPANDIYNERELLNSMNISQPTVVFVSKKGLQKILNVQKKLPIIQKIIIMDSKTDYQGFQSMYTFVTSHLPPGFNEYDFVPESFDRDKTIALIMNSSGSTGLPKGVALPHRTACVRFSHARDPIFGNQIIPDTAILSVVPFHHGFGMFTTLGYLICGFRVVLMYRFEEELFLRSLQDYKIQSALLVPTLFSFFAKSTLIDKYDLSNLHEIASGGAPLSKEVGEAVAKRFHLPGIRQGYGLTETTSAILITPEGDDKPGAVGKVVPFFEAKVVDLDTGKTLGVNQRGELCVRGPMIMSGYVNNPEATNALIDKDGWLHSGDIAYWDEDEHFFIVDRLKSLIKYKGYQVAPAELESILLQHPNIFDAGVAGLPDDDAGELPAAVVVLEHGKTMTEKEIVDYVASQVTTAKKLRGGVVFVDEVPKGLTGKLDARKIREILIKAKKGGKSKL

`C=C[C@@H](COC(C)=O)N(Cc1ccccc1[N+](=O)[O-])S(=O)(=O)c1ccc(Br)cc1`: the composite z-score in assay [1] was 0.138; in [3], 0.122; in assay [4] it was 0.181; in assay [5], 0.659; in assay [6] it was -0.0383; in [7], 0.343. The composite z-score turned out to be 0.92 in assay [8]; 1.32 in assay [9]; 0.602 in [10]; 2.18 in assay [11]; 1.11 in assay [12]; 0.547 in [13]. The composite z-score in assay [14] was 0.619; in assay [15], 1.42; in [16], 1.51; in assay [18] it was 0.929; in assay [19], 0.567. In assay [2], the composite Z-score is 1.55 (inactive). Further, the figures for the z-score in assay [17] and in assay [20] were 0.505 and 0.335 (inactive), respectively.
For `C=CCC(OC(C)=O)[C@@H]1[C@@H](N(Cc2cccc3ccccc23)C(=O)c2cccc3ccccc23)c2cc(OCCCO)ccc2N1C(=O)c1ccc2ccccc2n1` (stereo not given in full), the composite z-score was -0.0648 in [1]; 0.0556 in assay [3]; -0.0323 in assay [4]; -0.12 in assay [5]; 0.656 in assay [6]; -0.342 in assay [7]. The composite z-score in [8] was -0.0153; in [9] it was 0.366; in [10], -0.0505; in [11] it was 0.833; in [12] it was -0.0829; in assay [13], 0.791. Besides, the composite z-score was 0.868 in [14]; 1.05 in [15]; 0.494 in assay [16]; 0.457 in assay [18]; -0.243 in assay [19]. In assay [2], the composite Z-score is 0.639 (inactive). Besides, the figures for the z-score in assay [17] and in assay [20] were -0.449 and 1.01 (inactive), respectively.
Regarding `COc1ccc([Si](C)(C)[C@@H]2[C@@H](CCn3cc([C@H](O)c4ccccc4)nn3)O[C@]3(C(=O)N(Cc4ccc(N5C(=O)c6cccc7cccc5c67)cc4)c4ccccc43)[C@H]2C)cc1`, the composite z-score in assay [1] was 0.033; in assay [3] it was -0.13; in assay [4], -0.155; in assay [5] it was 0.403; in [6], 0.791; in [7], 0.017. For the same compound, the composite z-score in assay [8] was 0.268; in assay [9] it was -0.177; in assay [10], -0.13; in [11], 0.448; in assay [12], -0.412; in assay [13] it was -0.465. In addition, the composite z-score is -0.151 in assay [14]; -0.7 in [15]; -0.513 in assay [16]; -0.236 in [18]; -0.101 in assay [19]. The composite Z-score in [2] is -0.196 (inactive). In addition, the z-score in assay [17] was 1.57; in assay [20], -0.303 (inactive).
With `CCC(CC)C(O)C1C=CC2C(=O)N(c3ccccc3)C(=O)C2N1Nc1ccc(C#N)cc1` (stereo not given), the composite z-score in [1] was 1.09; in [3] it was 0.628; in assay [4] it was 0.241; in [5], 0.729; in assay [6], 2.61; in assay [7], -0.266. Moreover, the composite z-score came out at 1.3 in [8]; 0.158 in assay [9]; 1.23 in [10]; 1.74 in [11]; 1.27 in assay [12]; 0.813 in assay [13]. Also, the composite z-score was 0.991 in assay [14]; 0.816 in [15]; -0.177 in assay [16]; 0.0695 in assay [18]; 1.21 in assay [19]. In addition, in [2], the composite Z-score was 0.35 (inactive). Also, the z-score in [17] was -0.111; in assay [20] it was -0.27 (inactive).
For `Cc1cc(C)c(C(O)C2C=CC3C(=O)N(c4ccccc4)C(=O)C3N2Nc2ccc(C#N)cc2)c(C)c1` (stereo not given), the composite z-score in [1] was 1.07; in assay [3] it was 0.0649; in [4] it was 0.115; in assay [5], 0.743; in [6] it was 3.02; in assay [7], 0.629. For the same compound, the composite z-score was 1.35 in assay [8]; -0.183 in assay [9]; 1.19 in assay [10]; 1.21 in assay [11]; 1.23 in assay [12]; 0.388 in [13]. Also, the composite z-score in [14] was 0.912; in assay [15], 0.509; in assay [16] it was 0.312; in [18] it was 0.302; in assay [19], 1.03. Besides, the composite Z-score in [2] is 0.902 (inactive). The values for the z-score in assay [17] and in assay [20] were -0.613 and -0.75 (inactive), respectively.
